Assay results published in the supplement of paper PMC6555819.

Columns and labels:
Assay in all cases: PBM binding z-score (relative to random genomic background probes); higher = stronger binding; sequences stand for … in GC…GCGATTGACAGCGTAGAATGAAGG
[1] = tested on: FXR:RXRa (NR concentration 270 nM, RXRa partner concentration 90 nM)
How it was run: (§1)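 Custom Agilent 4×180K protein-binding microarrays carried double-stranded probes. Their 34-nt variable regions held direct-repeat seeds, single-nucleotide variants, half-site ablations and random human genomic background sequences. Arrays were incubated 1 h with ligand-free nuclear receptor dimers in PBS pH 7.4, 2% milk, 0.02% Triton X-100, 1 mM DTT, 0.2 mg/mL BSA and 0.4 mg/ml salmon testes DNA. Antibodies against each partner (one per run) detected binding, and scanned fluorescence was regression-normalized. Binding z-scores use random background probes as reference.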

[2] = tested on: LXRa:RXRa (NR concentration 270 nM, RXRa partner concentration 90 nM)
How it was run: as §1

[3] = tested on: LXRa homodimer (NR concentration 270 nM)
How it was run: as §1

[4] = tested on: LXRb:RXRa (NR concentration 270 nM, RXRa partner concentration 90 nM)
How it was run: as §1

[5] = tested on: LXRb homodimer (NR concentration 270 nM)
How it was run: as §1

[6] = tested on: PPARa:RXRa (NR concentration 270 nM, RXRa partner concentration 90 nM)
How it was run: as §1

[7] = tested on: PPARg:RXRa (NR concentration 180 nM, RXRa partner concentration 90 nM)
How it was run: as §1

[8] = tested on: PPARg:RXRa 270nM:90nM, anti-RXR (NR concentration 270 nM, RXRa partner concentration 90 nM)
How it was run: as §1

[9] = tested on: PPARg:RXRa 30nM:10nM, anti-RXR (NR concentration 30 nM, RXRa partner concentration 10 nM)
How it was run: as §1

[10] = tested on: PPARg:RXRa 90nM:30nM, anti-RXR (NR concentration 90 nM, RXRa partner concentration 30 nM)
How it was run: as §1

[11] = tested on: PPARg:RXRa DBDmut IVT, anti-RXR (DBD mutation: RXRa K156A/R161A, NR concentration 270 nM, RXRa partner concentration 90 nM)
How it was run: as §1

[12] = tested on: PPARg:RXRa IVT, anti-PPARg (NR concentration 270 nM, RXRa partner concentration 90 nM)
How it was run: as §1

[13] = tested on: PPARg DBDmut:RXRa IVT, anti-PPARg (DBD mutation: PPARg1 K132A/R137A, NR concentration 270 nM, RXRa partner concentration 90 nM)
How it was run: as §1

[14] = tested on: PPARg DBDmut IVT, anti-PPARg (DBD mutation: PPARg1 K132A/R137A, NR concentration 270 nM)
How it was run: as §1

[15] = tested on: PPARg homodimer (NR concentration 180 nM)
How it was run: as §1

[16] = tested on: PXR:RXRa (NR concentration 270 nM, RXRa partner concentration 90 nM)
How it was run: as §1

[17] = tested on: PXR homodimer (NR concentration 270 nM)
How it was run: as §1

[18] = tested on: RARa:RXR (NR concentration 270 nM, RXRa partner concentration 90 nM)
How it was run: as §1

[19] = tested on: RARa homodimer (NR concentration 270 nM)
How it was run: as §1

[20] = tested on: RARb:RXRa (NR concentration 270 nM, RXRa partner concentration 90 nM)
How it was run: as §1

Row | Sequence | PBM binding z-score [1] | PBM binding z-score [2] | PBM binding z-score [3] | PBM binding z-score [4] | PBM binding z-score [5] | PBM binding z-score [6] | PBM binding z-score [7] | PBM binding z-score [8] | PBM binding z-score [9] | PBM binding z-score [10] | PBM binding z-score [11] | PBM binding z-score [12] | PBM binding z-score [13] | PBM binding z-score [14] | PBM binding z-score [15] | PBM binding z-score [16] | PBM binding z-score [17] | PBM binding z-score [18] | PBM binding z-score [19] | PBM binding z-score [20]
1 | CGAACTAGGGCAGAACAGGACAGTGAAGGATGAT | -0.103 | -0.326 | -0.302 | -0.521 | -0.666 | 1.4 | 2.24 | 1.47 | 0.448 | 0.819 | 5.8 | 5.34 | 0.749 | 1.12 | 0.692 | -0.477 | -0.0295 | 0.592 | 0.348 | 0.687
2 | TCTCGGAAGACACGAAGGTCAGAGCTTTCCAGAG | 0.883 | 0.652 | -0.454 | 0.74 | -0.988 | 1.79 | 0.356 | 1.57 | 2.55 | 1.71 | 1.64 | 0.221 | -0.344 | -0.823 | 0.689 | 1.12 | -0.144 | 1.53 | -0.631 | 2.27
3 | ATATGTAGGTTACATCCTGGTCATTCAGGCTATG | 0.666 | 2.03 | 0.602 | 1.28 | 0.798 | 3.16 | 5.21 | 4.44 | 2 | 3.57 | 7.08 | 7.21 | 2.2 | 2.23 | 0.657 | 0.747 | 0.205 | 1.05 | 0.992 | 1.11
4 | AGAATGAGGTTACCAAAGAGCAGGGAAACGCTTG | 1.71 | 5.78 | -0.463 | 2.41 | -0.39 | 3.05 | 2.22 | 2.47 | 0.623 | 1.44 | 3.47 | 2.96 | 0.794 | -0.0129 | 0.046 | 1.05 | -0.21 | 1.71 | -0.396 | 2
5 | AGAATGAGGTTATACTTAGATCAGGGAAGAAAGT | 1.79 | 1.76 | 0.275 | 1.58 | 0.388 | 2.68 | 1.83 | 1.44 | 0.605 | 1.17 | 2.72 | 2.03 | 1.21 | 1 | 1.21 | 1.02 | 0.666 | 1.38 | 1.18 | 1.3
6 | CGTCAAAGTTCAAATAAGGTAACGTAAAGCACGC | 7.39 | 6.55 | 4.89 | 4.17 | 3.25 | 4.95 | 4.86 | 5.6 | 2.25 | 4.67 | 0.597 | 2.21 | 0.83 | 1.03 | 4.04 | 5.39 | 5.14 | 4.21 | 2.53 | 5.08
7 | TCTGCTAGGCCAGTTGGTCAGCTAACGAGCTGCC | -3.09 | -0.955 | -1.26 | -1.27 | -0.666 | -0.606 | -1.07 | 0.229 | 0.768 | 0.446 | 0.789 | 0.538 | -0.123 | -0.684 | -2.67 | -0.743 | -1.82 | -0.933 | -1.48 | 0.442
8 | AGTCAAAGTACAGGACGAGGTAACGTAAAGCACG | 0.0471 | -0.247 | 0.0589 | -0.158 | -0.441 | -0.0272 | 0.99 | 0.138 | 0.254 | 0.0519 | -0.428 | 0.795 | 0.576 | 0.384 | 0.381 | -0.161 | 0.4 | 0.278 | -0.0608 | 0.641
9 | ACATACAGGTGAGTGAAGGTAACTCAGCTGGACG | 0.866 | 0.707 | -0.217 | -0.161 | -0.321 | 1.21 | 1.28 | 0.814 | 0.519 | 0.883 | 2.31 | 2.03 | 0.417 | 0.188 | 0.393 | 0.304 | -0.247 | 0.687 | -0.0591 | 0.763
